Test results reported in PubChem BioAssay (Tox21).
Inconclusive results are not listed. A call without a number means that no potency is given here. A structure can be active in one record and inactive in another. Calls of active or inactive are those of the source. Calls follow the shape of the full dose curve.

test: qHTS assay to identify small molecule agonists of the AP-1 signaling pathway - cell viability counter screen (AID 1159525); settings: ME-180 (cervical carcinoma) AP-1-bla cells viability, ATP luminescence, 5 h; series mostly up to 76.8 µM; viability change, negative = cytotoxic: at the top concentration; also: nearly all actives have a fitted effect of over 55% in size
Excerpt: National Center for Advancing Translational Sciences [NCATS]
NIH Chemical Genomics Center [NCGC]
U.S. Environmental Protection Agency [EPA]
National Institutes of Environmental Health Sciences [NIEHS]
National Toxicology Program [NTP]
U.S. Food and Drug Administration [FDA]
Activator protein-1 (AP-1), a transcription factor, plays an important role in tumor genesis by regulating genes involved in cell proliferation, differentiation, apoptosis, and angiogenesis. AP-1 activity is induced by a complex network of signaling pathways that involves extracellular signals, such as growth factors. The AP-1 protein complex formed from c-Fos and c-Jun binding to the AP-1 response element results in transcriptional activation of genes containing such elements within their promoter.
Low molecular weight molecules have been discovered and developed to modulate various components of these signaling pathways, for example, MAP kinase inhibitors. However, many points of pathway modulation remain untested due to the lack of chemical probes making this signaling locus of general interest.
Using a beta-lactamase reporter-gene under control of the AP-1 response element, a cell-based assay [CellSensor(TM) AP-1-bla ME-180 developed by Invitrogen Corp.] was used to measure EGF-induced signaling. The Tox21 10K library compounds were measured for their ability to positively modulate the action of EC50 EGF on reporter gene activity. Compounds were screened in a 15-pt titration series in 1536-well format. The cytotoxicity of the Tox21 compound library against this cell line was tested in parallel by measuring the intra cellular ATP content in the same wells.
Tox21 Assay Protocol Summary:
2500 cells/5uL in Opti-MEM medium containing 0.5% dialyzed FBS, 0.1 mM NEAA, 1 mM sodium pyruvate and 10 mM HEPES was dispensed into 1536-well black wall/clear bottom plates using a Multidrop dispenser and cells were cultured at 37 degrees Celsius overnight. Next day 23 nL of compounds dissolved in DMSO, positive controls or DMSO were delivered to each well using a pin tool. The plates were incubated at 37 degrees Celsius for 5 hours. 1 uL of LiveBLAzerTM B/G FRET substrate (Solution A+B+C+D) was added to each well using a Flying Reagent Dispenser. After incubated at room temperature for 2.5 hours the plates were measured on an EnVision plate reader at Excitation 405nm, Emission1=460nm and Emission 2=530nm. The %Activity was determined from the ratio of 460nm/530nm.
After the plates were read for Beta-Lactamase assay on Envision; 3 ul Cell Titer Glo (Promega) was added to measure the cytotoxicity and the plates were then incubated at RT in dark for 30 min. The luminescence was read on ViewLux (Perkin Elmer, Shelton, CT) using 6 sec exposure. ViewLux data was expressed as relative luminescence units.
For primary data analysis, raw plate reads for each titration point were first normalized relative to […] EGF control (100%) and DMSO only wells (basal, 0%).
For primary data analysis for viability assay, raw plate reads for each titration point were first normalized Tetra n-octyl ammonium bromide control (-100%) and DMSO (control, 100%).
Potency is read from the fitted curve at half-maximal effect.

| Structure (SMILES) | Potency | viability change, negative = cytotoxic |
| --- | --- | --- |
| O=c1[nH]c(=O)n([C@H]2C[C@H](O)[C@@H](CO)O2)cc1Br | inactive |  |
| CN(C)CCOCCN(C)C | inactive |  |
| OCC(CO)(CBr)CBr | inactive |  |
| C#C[C@]1(O)CC[C@H]2[C@@H]3CCC4=CC(=O)CC[C@@H]4[C@H]3CC[C@@]21C | inactive |  |
| CN(C)CCC(c1ccc(Cl)cc1)c1ccccn1 (stereo not given) | inactive |  |
| O=C(O)CCCC[C@@H]1SC[C@@H]2NC(=O)N[C@@H]21 |  | -10.1% (inactive) |
| CCCCC(CC)COC(=O)C(C#N)=C(c1ccccc1)c1ccccc1 (stereo not given) | inactive |  |
| CCCCCC1=CCCC1=O | inactive |  |
| CCC(O)OCCCOC (stereo not given) | inactive |  |
| NNc1nncc2ccccc12 | inactive |  |
| CC(=O)Nc1cccc(O)c1 |  | -4.65% (inactive) |
| CCC(O)OC(O)CC (stereo not given) | inactive |  |
| CCCCC(CC)CO (stereo not given) | inactive |  |
| CCCSc1ccc2nc(NC(=O)OC)[nH]c2c1 | inactive |  |
| O=C(O)[C@H](O)[C@@H](O)[C@H](O)[C@H](O)CO | inactive |  |
| CC[C@H](C)C(=O)O[C@H]1C[C@@H](C)C=C2C=C[C@H](C)[C@H](CC[C@@H]3C[C@@H](O)CC(=O)O3)[C@H]21 | 55.7 µM (active) and inactive |  |
| CC(=O)OCC(=O)[C@@]12N=C(C)O[C@@H]1C[C@H]1[C@@H]3CCC4=CC(=O)C=C[C@]4(C)[C@H]3[C@@H](O)C[C@@]12C | inactive |  |
| O=C(O)CC(C(=O)O)C(CC(=O)O)C(=O)O (stereo not given) | inactive |  |
| C=C(C)C(=O)OCCOCCOCCOC(=O)C(=C)C | inactive |  |
| O=C(O)c1ccc(C(=O)O)cc1 | inactive |  |

| Structure (SMILES) | Potency | viability change, negative = cytotoxic |
| --- | --- | --- |
| C/C=C1/CC2C=CC1C2 (stereo not given) | inactive |  |
| Oc1cccc2ccccc12 | inactive |  |
| C[C@H]1C[C@H]2[C@@H]3CCC4=CC(=O)C=C[C@]4(C)[C@@]3(F)[C@@H](O)C[C@]2(C)[C@@]1(O)C(=O)CO | inactive |  |
| Cc1cc(C)c(C)cc1C | inactive |  |
| OC[C@H]1O[C@@](CO)(O[C@H]2O[C@H](CO)[C@@H](O)[C@H](O)[C@H]2O)[C@@H](O)[C@@H]1O | inactive |  |
| CC1=C(C)S(=O)(=O)CCS1(=O)=O | inactive |  |
| Cc1ccc(S(N)(=O)=O)cc1 | inactive |  |
| C[Si](O[Si](C)(C)C)O[Si](C)(C)C | inactive |  |
| O=C(O)c1cc(=O)c2c(OCC(O)COc3cccc4oc(C(=O)O)cc(=O)c34)cccc2o1 | inactive |  |
| O=C(O)CCCCCCCCCCC(=O)O | inactive |  |
| CC1CCC2CC1C2(C)C (stereo not given) | inactive |  |
| O=c1[nH]nnc2ccccc12 | inactive |  |
| CCCCCOC(C)=O | inactive |  |
| CCCCOC(=O)COc1ccc(Cl)cc1Cl | inactive |  |
| COc1ccc2cc([C@H](C)C(=O)O)ccc2c1 |  | 2.24% (inactive) |
| C=C(C)C(=O)Nc1ccc(Cl)c(Cl)c1 | inactive |  |
| COc1cc(Cc2cnc(N)nc2N)cc(OC)c1OC | inactive |  |
| COc1ccc(Cl)cc1C(=O)NCCc1ccc(S(=O)(=O)NC(=O)NC2CCCCC2)cc1 | inactive |  |
| CC(=O)CC(=O)Nc1ccccc1C | inactive |  |
| CC1=CCC2CC1C2(C)C (stereo not given) | inactive |  |
